Activity calls are given as the source filed them. Unless noted, how the calls were made is not given here.
How the values were obtained:
[1] = system: XIP peptide (Xip251-270) binding; experiment: small-molecule binders of XIP peptide, primary screen, biochemical, small-molecule microarray, fluorescence 635/667 nm, 0.1 µg/mL protein (AID 1182); conditions: fluorescent protein binding, 635 nm, higher = more signal, called active from +8 up or from −8 down
XIP peptide (Xip251-270) = experiment: small-molecule binders of XIP peptide, primary screen, biochemical, small-molecule microarray, fluorescence 635/667 nm, 0.5 µg/mL protein (AID 1183); conditions: small-molecule microarray binding, fluorescence 635 nm; higher = more signal
[2] = Plasmodium falciparum growth inhibition, primary screen, strain 3D7, DAPI fluorescence, 100 nL (AID 1184);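 further: parasites grown inside human red blood cells in medium with human serum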; conditions: P. falciparum 3D7 growth, 3 d, higher = more signal
[3] = biological target: Homeobox protein Hox-A13 (Mus musculus) (UniProt Q62424); experiment: inhibitors of HoxA13-DNA binding, primary screen, biochemical, fluorescence polarization, labeled oligonucleotide (AID 1185); conditions: 15 min, higher = more signal, called active from +8 up or from −8 down
Homeobox protein Hox-A13 (Mus musculus), sequence (Q62424 whole entry, looked up): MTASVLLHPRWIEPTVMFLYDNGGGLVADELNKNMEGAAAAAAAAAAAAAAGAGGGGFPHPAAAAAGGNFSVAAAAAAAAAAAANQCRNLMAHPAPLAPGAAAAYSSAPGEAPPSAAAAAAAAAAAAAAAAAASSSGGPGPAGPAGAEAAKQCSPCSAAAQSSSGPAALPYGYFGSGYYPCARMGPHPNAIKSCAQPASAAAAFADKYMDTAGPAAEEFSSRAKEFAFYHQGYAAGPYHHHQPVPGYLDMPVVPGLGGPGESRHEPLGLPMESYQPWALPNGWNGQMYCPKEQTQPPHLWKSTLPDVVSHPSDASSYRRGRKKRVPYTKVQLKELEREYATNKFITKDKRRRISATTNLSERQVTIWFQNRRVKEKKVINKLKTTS

[4] = inhibitors of hydroxyurea-induced Chk1 phosphorylation, primary screen, imaging, HeLa, phospho-Chk1 antibody, percent positive cells (AID 1186); conditions: hydroxyurea-induced phospho-Chk1 immunofluorescence imaging, higher = more signal
[5] = inhibitors of hydroxyurea-induced Chk1 phosphorylation, primary screen, imaging, HeLa, phospho-Chk1 nuclear intensity (AID 1187); conditions: hydroxyurea-induced phospho-Chk1 immunofluorescence imaging, higher = more signal

Row | SMILES | composite z-score [1] | composite z-score (XIP peptide (Xip251-270)) | z-score [2] | z-score [3] | z-score [4] | z-score [5]
1 | NC(=O)N1C(=O)C2C(C1=O)C1C=C(CCCO)C2C(c2cccs2)N1Cc1cc2c(cc1Br)OCO2 (stereo not drawn) | 0.0706 (inactive) | 0.231 | 0.376 | -5.04 (inactive) | 0.164 (inactive) | 0.509 (inactive)
2 | C[C@H]1C2=C3C(CC[C@H]4C(OCc5ccc(F)cc5C(F)(F)F)OC[C@](C)([C@@H]34)N(C(=O)OC(C)(C)C)C2)C(CO)C1CO (stereo partly drawn) | 0.456 (inactive) | 0.724 | -0.736 | -4.04 (inactive) | 0.491 (inactive) | 0.52 (inactive)
3 | [N-]=[N+]=Nc1ccccc1C[C@]1(C(=O)NCc2ccccc2)N=C(c2ccc(OCCCO)cc2)O[C@H]1c1ccccc1 | 0.222 (inactive) | 0.813 | -2.07 | -0.801 (inactive) | 0.0726 (inactive) | 0.176 (inactive)
4 | COc1ccc([Si](C)(C)[C@@H]2[C@@H](CCn3cc([C@H](O)c4ccccc4)nn3)O[C@]3(C(=O)N(Cc4ccc(N5CCOC5=O)cc4)c4ccccc43)[C@H]2C)cc1 | 0.0449 (inactive) | 0.823 | -2.78 | -3.54 (inactive) | 0.875 (inactive) | 0.221 (inactive)
5 | C=CC[C@@]12N=C(c3ccc(OCCCO)cc3)O[C@@H]1c1ccccc1N(CCS(=O)(=O)c1ccccc1)C2=O | 2.13 (inactive) | 0.767 | -2.01 | -2.38 (inactive) | -0.641 (inactive) | -0.295 (inactive)
6 | O=C1NC(=O)C2C1C=CC(C(O)c1cc(C(F)(F)F)cc(C(F)(F)F)c1)N2Nc1ccc(Cl)cc1Cl (stereo not drawn) | 1.75 (inactive) | 0.154 | 0.0295 | -5.48 (inactive) | 1.15 (inactive) | 1.26 (inactive)
7 | CC(C)C(CO)N1C(=O)[C@]2(C)C3C(=O)OCCC/C=C\[C@H]3OC23C=CCN(c2ccc(Cl)cc2)C(=O)[C@@H]13 (stereo partly drawn) | 0.172 (inactive) | 0.146 | 0.775 | -6.76 (inactive) | -0.199 (inactive) | -0.181 (inactive)
8 | CCOC(=O)[C@H]1C/C=C/C[C@H](C(=O)OCC)C(=O)O[C@H]2[C@@H](OC)O[C@H](CO)[C@@H](OC(=O)Nc3ccc(OC)cc3)[C@@H]2OC1=O | 0.568 (inactive) | 0.601 | -1.71 | -0.589 (inactive) | 0.178 (inactive) | 0.395 (inactive)
9 | Cc1ccc(S[C@]2(C(=O)NC3CC3)CC(=O)N(Cc3ccccc3Cl)[C@@H]2c2ccc(CO)cc2I)cc1 | 0.98 (inactive) | 0.824 | 0.287 | -1.54 (inactive) | 0.159 (inactive) | 0.858 (inactive)
10 | CCOC(=O)C[C@H]1[C@H](OC(=O)Cc2ccc3c(c2)OCO3)[C@@H](NC(=O)Cc2ccc(OC)cc2)c2cc(OCCCO)ccc2N1C(=O)c1ccccc1 | 1.08 (inactive) | -0.0883 | -0.382 | -2.51 (inactive) | -0.543 (inactive) | -0.165 (inactive)
11 | C=CC1c2cc(O)c(OC)cc2CCN1Cc1sc2ccccc2c1Cl (stereo not drawn) | 0.51 (inactive) | 0.618 | -0.614 | -2.71 (inactive) | 0.326 (inactive) | -0.0459 (inactive)
12 | CC1CC/C=C\[C@H]2OC34C=CCN(C(C)C)C(=O)[C@H]3N(CCCCCO)C(=O)[C@@H]4C2C(=O)O1 (stereo partly drawn) | -0.572 (inactive) | -1.17 | 1.17 | -3.89 (inactive) | 0.453 (inactive) | 0.532 (inactive)
13 | COC(=O)C1(Cc2ccccc2)C=C2C(=C(c3ccccc3)C(=O)C2C)CN1 (stereo not drawn) | -0.401 (inactive) | 0.691 | -0.246 | -9.2 (active) | 0.222 (inactive) | 0.532 (inactive)
14 | COCCOC(=O)N1C(=O)[C@@]2(c3cc(C#CC4(O)CCCCCC4)ccc31)[C@H](C(=O)N1CCCCCCC1)[C@H]1C(=O)O[C@H](c3ccccc3)[C@H](c3ccccc3)N1[C@@H]2c1ccc(OCCO)cc1 | 1.72 (inactive) | 0.838 | -2.3 | -15.8 (active) | 0.331 (inactive) | 0.805 (inactive)
15 | C=C(CCCC)C(=O)CC[C@@H](OC(=O)c1cccnc1)c1ccccc1OCCO | -0.451 (inactive) | -0.0138 | -3.08 | -3.61 (inactive) | -0.383 (inactive) | -0.227 (inactive)
16 | CC(C)(C)OC(=O)CC[C@]1(C(=O)O)N=C(c2ccc(OCCCO)cc2)O[C@H]1c1ccccc1CN=[N+]=[N-] | 0.109 (inactive) | 0.405 | -0.711 | -4 (inactive) | -0.287 (inactive) | -0.499 (inactive)
17 | CC(=O)n1cc(C(O)C2C=CC3C(=O)N(Cc4ccccc4)C(=O)C3N2n2cnnc2)c2ccccc21 (stereo not drawn) | 0.097 (inactive) | 0.008 | -0.15 | -3.16 (inactive) | 1.19 (inactive) | 0.239 (inactive)
18 | CC(=O)n1cc(C(O)C2C=CC3C(=O)N(c4ccccc4)C(=O)C3N2Nc2ccccc2)c2ccccc21 (stereo not drawn) | 0.853 (inactive) | -0.515 | -0.4 | -3.42 (inactive) | 0.863 (inactive) | 0.355 (inactive)
19 | COc1ccc([Si](C)(C)[C@@H]2[C@@H](CCO)O[C@]3(C(=O)N(Cc4cccc(N5C(=O)c6cccc7cccc5c67)c4)c4ccccc43)[C@H]2C)cc1 | 0.875 (inactive) | 0.635 | -2.52 | -1.52 (inactive) | -0.758 (inactive) | 0.0003 (inactive)
20 | COCCCNC(=O)[C@@]1(Sc2ccc(C)cc2)CC(=O)N(C2Cc3ccccc3C2)[C@@H]1c1ccc(CO)cc1I | 0.0203 (inactive) | -0.314 | 0.701 | -2.28 (inactive) | 0.542 (inactive) | 0.94 (inactive)
21 | CC(C)(C)OC(=O)CC[C@]1(C(=O)NCCN2CCOCC2)N=C(c2ccc(OCCCO)cc2)O[C@H]1c1ccccc1 | 0.471 (inactive) | 0.598 | 0.207 | -4.62 (inactive) | -0.103 (inactive) | 0.201 (inactive)
22 | O=C1OCC=C[C@H]2OC34C=CCN(c5ccc(Cl)cc5)C(=O)[C@H]3N(CCCCCO)C(=O)[C@@H]4[C@@H]12 (stereo partly drawn) | -0.0492 (inactive) | -0.192 | -0.826 | -3.66 (inactive) | -0.11 (inactive) | -0.281 (inactive)
23 | C=CCC(OC(C)=O)[C@@H]1[C@@H](N(Cc2ccc(-c3ccccc3)cc2)C(=O)c2cccc3ccccc23)c2cc(OCCCO)ccc2N1C(=O)Cc1ccc2ccccc2c1 (stereo partly drawn) | -0.366 (inactive) | 0.579 | -0.171 | -1.26 (inactive) | -0.8 (inactive) | -0.493 (inactive)
24 | COc1ccccc1CN1C(=O)c2ccccc2[C@](Cc2ccccc2I)(C(=O)NC(C)C)[C@@H]1c1ccc(CO)cc1 | 0.265 (inactive) | 0.585 | -1.95 | -3.59 (inactive) | -0.316 (inactive) | -0.471 (inactive)
25 | CCOC(=O)C1=CC[C@@H](c2cc(Cl)ccc2Cl)N(S(=O)(=O)c2ccc(C)cc2)[C@H]1c1ccc(OC)cc1 | -0.244 (inactive) | -0.837 | -1.41 | -1.08 (inactive) | -0.256 (inactive) | -0.611 (inactive)
26 | C=CCOC(=O)[C@H]1[C@@H]2C(=O)O[C@@H](c3ccccc3)[C@@H](c3ccccc3)N2[C@@H](c2ccc(OCCOC(=O)[C@H]3C[C@H]4C(=O)N[C@@H](Cc5ccccc5)C(=O)N4[C@H]3c3ccc(O)cc3)cc2)[C@]12C(=O)Nc1ccc(I)cc12 | 0.451 (inactive) | 0.768 | -1.62 | 1.21 (inactive) | -0.688 (inactive) | -0.476 (inactive)
27 | CN(C)CCCCNC(=O)[C@H]1C[C@H]2C(=O)N[C@@H](CCCCN(C)C)C(=O)N2[C@H]1c1cccc(OCCO)c1 | 1.64 (inactive) | 0.675 | 0.649 | -3.26 (inactive) | 0.368 (inactive) | 0.217 (inactive)
28 | COC(=O)C1(Cc2ccccc2)C=C2C(=C(C(C)C)C(=O)C2C)CN1 (stereo not drawn) | 0.0989 (inactive) | 0.648 | -1.07 | -9.8 (active) | 0.366 (inactive) | 0.602 (inactive)

Reference: PubChem BioAssay
